The values below come from PubChem BioAssay (Tox21).

Each structure is given as a SMILES string. Unmarked numbers belong to inactive results. Results filed as inconclusive are left out. Calls of active or inactive are those of the source. Unless noted, the call rests on the fitted dose curve.

The nature of assay [1]: Nuclear factor erythroid 2-related factor 2/antioxidant responsive element (Nrf2/ARE) small molecule agonists: qHTS cell viability counter screen in human keratinocytes (AID 1919968; active means well fitted curve in the direction sought with a large enough effect in the repeat runs; an effect the other way counts as inactive or inconclusive; further: nearly all actives have a fitted effect of over 55% in size; further: potency means the concentration at half of the fitted maximal effect). An outline of the steps: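 Fluorescence read-out from CellTiter-Fluor after 1 h at 37 C. Wells held HaCaT-derived ARE-luciferase reporter cells (1,500/well) treated 23 h with DMSO-dissolved compounds. Run in the same wells as the luciferase agonist read.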
(In qHTS, concentration-response curves come from the screen itself.)

Assay [2] is described as follows: Nuclear factor erythroid 2-related factor 2/antioxidant responsive element (Nrf2/ARE) small molecule agonists: luciferase reporter gene qHTS assay in human keratinocytes (AID 1919969). Further: nearly all actives have a fitted effect of over 35% in size. Further: potency means the concentration at half of the fitted maximal effect.
Assay [3] has as its target Gonadotropin-releasing hormone receptor (Homo sapiens) (UniProt P30968). The experiment in a line: Human gonadotropin-releasing hormone receptor (GnRHR) small molecule agonists, calcium flux assay in GnRHR-HEK293 cells (AID 1920063). Further: nearly all actives have a fitted effect of over 35% in size. Further: potency means the concentration at half of the fitted maximal effect. The method in brief: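 Calcium-dye fluorescence, Ex/Em=480/540, recorded every 1 sec over 3 min after compound addition to GnRHR-HEK293 cells. Cells had been seeded 18 hours earlier and dye-loaded for 1 hour at 37 C. Fifteen concentrations, triplicates.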
(Calcium assays in cells follow changes in intracellular calcium, usually with a dye or a luminescent sensor.)

In assay [4] the target is KiSS-1 receptor (Homo sapiens) (UniProt Q969F8). Briefly: Human kisspeptin (KISS1R) small molecule agonists, calcium flux assay in KISS1R-HEK293 cells (AID 1920064; active means well fitted curve in the direction sought with a large enough effect in the repeat runs; an effect the other way counts as inactive or inconclusive). An outline of the steps:
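Calcium flux read-out: kinetic fluorescence at Ex/Em=480/540, 1 s intervals over 3 min, after pin-tool compound addition to dye-loaded KISS1R-HEK293 cells. Fifteen concentrations, triplicates.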

Assay [5] is described as follows: G protein-coupled receptor (GPCR) small molecule agonists, calcium flux assay: HEK293 wild type cell line counter screen (AID 1920065). The method in brief: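 Agonist mode; 18 h seeding at 37 C, 1 h dye load at 37 C; compounds pinned from DMSO, ATP as positive control; kinetic fluorescence 480/540 nm, 3 min, 1 s reads; 15 concentrations, triplicate.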
A short description of assay [6]: p53 small molecule agonists, cell-based qHTS assay with human liver microsomes (AID 1963577). The method in brief:
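Compounds act here after metabolic activation: human liver microsomes and NADPH, both at 0.5 mg/mL final, were co-added to p53RE-bla cells. Incubation ran 16 h at 37 C, followed by LiveBLAzer detection.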

A short description of assay [7]: p53 small molecule agonists, cell-based qHTS assay with rat liver microsomes (AID 1963578). The method in brief: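 Read-out is beta-lactamase reporter fluorescence (LiveBLAzer, 2 h, room temperature, dark) in p53RE-bla cells treated 16 h at 37 C with compound, rat liver microsomes and NADPH, both 0.5 mg/mL final.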
A short description of assay [8]: p53 small molecule agonists, cell-based qHTS assay with human liver microsomes: qHTS cell viability counter screen (AID 1963579). Further: nearly all actives have a fitted effect of over 45% in size. Further: potency means the concentration at half of the fitted maximal effect. The method in brief: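 Cells carrying the p53 response-element beta-lactamase reporter are treated for 16 h at 37 C with test compounds in the presence of human liver microsomes and NADPH (both 0.5 mg/mL final); ATP-based CellTiter-Glo luminescence then reports viability.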

The nature of assay [9]: p53 small molecule agonists, cell-based qHTS assay with rat liver microsomes: qHTS cell viability counter screen (AID 1963580). Further: nearly all actives have a fitted effect of over 45% in size. Further: potency means the concentration at half of the fitted maximal effect. An outline of the steps: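 Counter screen for cytotoxicity under metabolic activation: rat liver microsomes and NADPH, 0.5 mg/mL final each, added with compounds to p53RE-bla HCT-116 cells; 16 h at 37 C, then ATP luminescence read.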
The nature of assay [10]: p53 small molecule agonists, cell-based qHTS assay: qHTS cell viability counter screen (AID 1963581). Further: nearly all actives have a fitted effect of over 45% in size. Further: potency means the concentration at half of the fitted maximal effect. The method in brief: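 Cytotoxicity read-out: ATP-based luminescence (CellTiter-Glo, 30 min RT) measured in the same wells as the p53 reporter assay, HCT-116 p53RE-bla cells, 16 h compound exposure at 37 C.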
In assay [11] the target is 5-hydroxytryptamine receptor 2A (Homo sapiens) (UniProt P28223). The experiment in a line: 5-hydroxytryptamine receptor 2A (HTR2A) small molecule antagonists, cell-based qHTS assay (AID 1963586). Further: nearly all actives have a fitted effect of over 45% in size. Further: potency means the concentration at half of the fitted maximal effect. The method in brief: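 CHO cells stably expressing human HTR2A were plated for 18 h at 37 C, then loaded with calcium dye for 1 h. Compounds were preincubated 5 min at room temperature before DOI (4 nM solution) was added. Kinetic fluorescence was read for 3 min.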

The target is the same in assay [12]. The experiment in a line: 5-hydroxytryptamine receptor 2A (HTR2A) small molecule agonists, cell-based qHTS assay (AID 1963587). Further: nearly all actives have a fitted effect of over 30% in size. An outline of the steps:
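HTR2A-CHO cells, plated 18 h at 37 C/5% CO2, dye-loaded 1 h at 37 C; compounds in DMSO added by pin tool (agonist mode). Intracellular calcium flux read as kinetic fluorescence on FDSS over 2 min at 1 s intervals.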

Assay [13] addresses Muscarinic acetylcholine receptor M1 (Homo sapiens) (UniProt P11229). Briefly: Cholinergic receptor muscarinic 1 (CHRM1) small molecule antagonists, cell-based qHTS assay (AID 1963588). Further: nearly all actives have a fitted effect of over 40% in size. An outline of the steps: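 Compounds were tested at 15 concentrations in three independent runs. Dye-loaded CHRM1-CHO cells were exposed 5 min at room temperature before stimulation by acetylcholine added at 50nM. Intracellular calcium was read kinetically on FDSS for 3 min.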

Assay [14] is described as follows: cAMP Responsive Elements (CRE) small molecule agonists, cell-based qHTS assay (AID 1963590). An outline of the steps: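 Beta-lactamase reporter readout: LiveBLAzer B/G FRET substrate, 2 h at room temperature, added after 3 h compound treatment of CRE-bla HEK 293T cells at 37 C/5% CO2.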
Assay [15] has as its target Beta-2 adrenergic receptor (Homo sapiens) (UniProt P07550). Briefly: Adrenergic beta2 receptor (ADRB2) small molecule antagonists, cell-based qHTS assay (AID 1963592). Further: series mostly up to about 92 µM; nearly all actives have a fitted effect of over 50% in size. An outline of the steps:
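Assay format: CHO-ADRB2 cells, 18-20hr seeding at 37C/5% CO2, then compound plus 1nM isoproterenol agonist mix for 0.5hr RT. Homogeneous time-resolved fluorescence cAMP detection after 1hr, expressed as 665/615 nm ratio.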

For assay [16], the target named is D(2) dopamine receptor (Homo sapiens) (UniProt P14416). Briefly: Dopamine D2 receptor (DRD2) small molecule agonists, cell-based qHTS assay (AID 1963594). Further: nearly all actives have a fitted effect of over 35% in size. The method in brief:
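HEK293 cells stably expressing DRD2 were cultured 24 h at 37 C, then given Ro20-1724 (0.1 mM final) and compounds for 10 min at room temperature. NKH477 (200nM) was then added for 30 min. cAMP was read by HTRF.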

For assay [17] the target is unchanged. The experiment in a line: Dopamine D2 receptor (DRD2) small molecule antagonists, cell-based qHTS assay (AID 1963595; active means well fitted inhibition curve with a large enough effect in the signal ratio in the repeat runs, with a control signal flat; the % refers to the signal ratio). An outline of the steps:
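HEK293 cells stably expressing DRD2 were preincubated with 0.1 mM Ro20-1724, then with compound for 10 min at room temperature. Cells were stimulated with 200 nM NKH477 plus 12 nM quinpirole for 30 min, and cAMP was read by HTRF.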

In assay [18] the target is Muscarinic acetylcholine receptor M1 (Homo sapiens) (UniProt P11229). The experiment in a line: Cholinergic receptor muscarinic 1 (CHRM1) small molecule agonists, cell-based qHTS assay (AID 1963589). Further: nearly all actives have a fitted effect of over 35% in size. The method in brief: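 Calcium flux read-out: kinetic fluorescence at 1 sec intervals after pin-tool compound addition to dye-loaded CHRM1-CHO cells (human M1). Agonist mode; 15 concentrations tested in triplicate independent runs.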

A short description of assay [19]: cAMP Responsive Elements (CRE) small molecule antagonists, cell-based qHTS assay (AID 1963591; active means well fitted inhibition curve with a large enough effect in the signal ratio in the repeat runs, not every such curve was filed as active; the % refers to the signal ratio). The method in brief: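 HEK293T CRE-bla; 18 h preincubation; compound pin-transfer; NKH477 0.25 uM final, 3 h, 37 C; LiveBLAzer FRET substrate 2 h RT.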

Chain of 5-hydroxytryptamine receptor 2A (Homo sapiens) (P28223 whole entry, looked up): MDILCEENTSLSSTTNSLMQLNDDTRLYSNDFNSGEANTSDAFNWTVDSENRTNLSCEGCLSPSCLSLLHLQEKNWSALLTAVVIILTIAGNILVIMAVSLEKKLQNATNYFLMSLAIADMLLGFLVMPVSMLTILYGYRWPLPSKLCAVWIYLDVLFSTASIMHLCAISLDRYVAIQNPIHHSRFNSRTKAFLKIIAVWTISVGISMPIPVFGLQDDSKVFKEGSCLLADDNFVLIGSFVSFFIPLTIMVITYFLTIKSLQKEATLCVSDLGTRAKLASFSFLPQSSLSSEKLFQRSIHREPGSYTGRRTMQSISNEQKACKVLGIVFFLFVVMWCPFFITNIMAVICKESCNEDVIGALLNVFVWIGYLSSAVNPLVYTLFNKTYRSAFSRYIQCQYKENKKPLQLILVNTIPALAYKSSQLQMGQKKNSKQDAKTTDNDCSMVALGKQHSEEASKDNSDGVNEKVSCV
Chain of Beta-2 adrenergic receptor (Homo sapiens) (P07550 whole entry, looked up): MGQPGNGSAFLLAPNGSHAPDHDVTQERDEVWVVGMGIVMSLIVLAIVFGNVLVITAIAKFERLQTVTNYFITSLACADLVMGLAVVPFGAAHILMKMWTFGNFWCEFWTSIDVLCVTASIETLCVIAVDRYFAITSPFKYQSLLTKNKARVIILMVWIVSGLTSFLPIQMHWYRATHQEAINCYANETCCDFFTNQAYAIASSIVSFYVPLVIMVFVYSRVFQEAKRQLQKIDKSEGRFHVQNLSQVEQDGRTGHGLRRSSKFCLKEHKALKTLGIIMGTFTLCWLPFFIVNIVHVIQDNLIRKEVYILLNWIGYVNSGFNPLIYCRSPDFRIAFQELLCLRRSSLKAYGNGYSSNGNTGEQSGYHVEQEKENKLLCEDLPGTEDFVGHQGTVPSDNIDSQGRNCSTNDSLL
Chain of KiSS-1 receptor (Homo sapiens) (Q969F8 whole entry, looked up): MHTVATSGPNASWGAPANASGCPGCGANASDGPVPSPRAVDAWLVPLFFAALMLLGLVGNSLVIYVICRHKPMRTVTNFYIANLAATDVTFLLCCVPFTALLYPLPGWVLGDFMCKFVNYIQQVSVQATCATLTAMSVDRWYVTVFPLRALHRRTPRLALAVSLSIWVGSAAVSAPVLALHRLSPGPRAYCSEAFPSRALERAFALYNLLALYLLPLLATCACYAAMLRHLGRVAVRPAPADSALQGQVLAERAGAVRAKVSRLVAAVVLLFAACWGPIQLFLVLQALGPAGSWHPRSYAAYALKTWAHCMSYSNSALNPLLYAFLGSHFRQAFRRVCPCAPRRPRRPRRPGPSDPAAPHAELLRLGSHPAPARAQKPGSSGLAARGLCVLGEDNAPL
Chain of Gonadotropin-releasing hormone receptor (Homo sapiens) (P30968 whole entry, looked up): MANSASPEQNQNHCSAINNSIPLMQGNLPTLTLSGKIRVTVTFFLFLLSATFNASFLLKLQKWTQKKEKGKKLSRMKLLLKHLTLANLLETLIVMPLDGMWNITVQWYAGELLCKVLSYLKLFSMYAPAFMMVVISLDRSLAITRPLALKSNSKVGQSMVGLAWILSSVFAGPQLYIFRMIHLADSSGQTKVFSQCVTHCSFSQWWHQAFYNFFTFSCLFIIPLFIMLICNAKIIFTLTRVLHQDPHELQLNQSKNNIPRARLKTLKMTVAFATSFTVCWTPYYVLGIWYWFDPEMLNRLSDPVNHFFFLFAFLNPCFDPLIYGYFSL
Chain of Muscarinic acetylcholine receptor M1 (Homo sapiens) (P11229 whole entry, looked up): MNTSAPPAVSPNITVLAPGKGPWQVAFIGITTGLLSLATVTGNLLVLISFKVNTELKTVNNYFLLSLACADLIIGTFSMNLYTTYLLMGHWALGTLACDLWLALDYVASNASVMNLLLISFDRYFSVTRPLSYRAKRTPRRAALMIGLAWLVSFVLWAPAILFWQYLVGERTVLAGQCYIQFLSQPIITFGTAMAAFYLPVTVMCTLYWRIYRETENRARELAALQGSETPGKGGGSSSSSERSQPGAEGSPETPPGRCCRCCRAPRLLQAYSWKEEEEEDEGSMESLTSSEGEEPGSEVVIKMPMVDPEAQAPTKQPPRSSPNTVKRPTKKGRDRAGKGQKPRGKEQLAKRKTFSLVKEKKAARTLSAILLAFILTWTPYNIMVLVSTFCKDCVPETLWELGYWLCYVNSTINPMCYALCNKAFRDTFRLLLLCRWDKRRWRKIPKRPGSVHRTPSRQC
Chain of D(2) dopamine receptor (Homo sapiens) (P14416 whole entry, looked up): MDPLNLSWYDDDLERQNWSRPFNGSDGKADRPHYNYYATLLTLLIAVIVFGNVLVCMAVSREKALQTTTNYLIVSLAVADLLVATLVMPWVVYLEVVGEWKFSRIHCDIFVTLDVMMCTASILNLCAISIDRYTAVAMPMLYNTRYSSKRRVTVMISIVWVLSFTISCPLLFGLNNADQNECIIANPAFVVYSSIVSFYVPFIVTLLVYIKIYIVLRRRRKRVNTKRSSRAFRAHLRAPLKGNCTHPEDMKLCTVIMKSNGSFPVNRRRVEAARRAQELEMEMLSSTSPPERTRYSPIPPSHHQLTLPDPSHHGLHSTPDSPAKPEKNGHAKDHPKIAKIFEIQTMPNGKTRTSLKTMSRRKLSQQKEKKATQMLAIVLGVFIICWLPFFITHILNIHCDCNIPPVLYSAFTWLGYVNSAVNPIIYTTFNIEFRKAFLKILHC

As for `CCOC(=O)C(Br)c1ccccc1` (stereo not given), the Potency result in [1], in assay [2], in assay [3], in [6], in assay [7] and in assay [8] was “inactive” each time. Also, the Potency entry in assay [9], in assay [10], in [11], in assay [12], in assay [13] and in assay [14] was “inactive” in each case. Also, the Potency entry in assay [15], in assay [16] and in assay [17] was “inactive” throughout. Moreover, the outcome in assay [4] and in [5] was inactive.
Regarding `CO[C@H]1C=CO[C@@]2(C)Oc3c(C)c(O)c4c(O)c(cc(O)c4c3C2=O)NC(=O)/C(C)=C\C=C/[C@H](C)[C@H](O)[C@@H](C)[C@@H](O)[C@@H](C)[C@H](OC(C)=O)[C@@H]1C`, the Potency in assay [1] was 54.9 µM (active); in [2], 27.5 µM (active). Also, the Potency entry in assay [3], in assay [6], in assay [7], in assay [8], in assay [9] and in [10] was “inactive” in each case. In addition, the Potency entry in assay [11], in [12], in assay [18], in [19] and in assay [16] was “inactive” in each case. Besides, the outcome in assay [4] and in assay [5] was inactive.
With `Cc1cc(N)c(S(=O)(=O)O)cc1Cl`, the Potency entry in [1], in assay [2], in assay [3], in [6], in assay [7] and in assay [8] was “inactive” each time. Also, the Potency result in assay [9], in assay [10], in [11], in assay [12], in assay [14] and in [19] was “inactive” each time. For the same molecule, the Potency result in assay [15], in assay [16] and in assay [17] was “inactive” in each case. The outcome in [4] and in assay [5] was inactive.
As to `O=C(O)c1c(Cl)cccc1Cl`, the Potency result in assay [1], in assay [2], in assay [3], in assay [6], in assay [7] and in assay [8] was “inactive” each time. Further, the Potency result in [9], in assay [10], in assay [12], in assay [13], in assay [18] and in [14] was “inactive” in each case. The Potency entry in assay [19], in assay [15], in assay [16] and in assay [17] was “inactive” each time. Moreover, the outcome in [4] and in [5] was inactive.
As for `C=C/C(C)=C/C/C=C(\C)CCC=C(C)C`, the Potency entry in [1], in assay [3], in assay [6], in [7], in [8] and in [9] was “inactive” in each case. Besides, the Potency result in assay [10], in assay [11], in assay [12], in assay [13], in [15] and in assay [16] was “inactive” in each case. In addition, the Potency result in [17] is “inactive”. Further, in assay [2], the Potency was 68.6 µM (active). Moreover, the outcome in assay [4] and in [5] was inactive.
`C/C=C/C(=O)Oc1c(CCCCCC(C)C)cc([N+](=O)[O-])cc1[N+](=O)[O-]`: the Potency in assay [1] was 17.2 µM (active); in assay [3], 38.9 µM (active); in assay [8], 14.5 µM (active); in [9] it was 40.8 µM (active); in assay [10], 11.5 µM (active); in [11], 21.1 µM (active). Besides, the Potency entry in assay [2], in assay [6], in assay [7], in assay [18], in assay [15] and in [16] was “inactive” in each case. Besides, the outcome in assay [4] and in assay [5] was inactive.
As to `CCOC(=O)N1CCC(n2c(=O)[nH]c3cc(Cl)ccc32)CC1`, the Potency result in assay [1], in assay [2], in assay [3], in [6], in assay [7] and in assay [8] was “inactive” each time. In addition, the Potency result in [9], in assay [10], in assay [11], in assay [13], in assay [18] and in [15] was “inactive” in each case. Moreover, the Potency entry in [16] was “inactive”. Besides, the outcome in assay [4] and in assay [5] was inactive.
With `CC(=O)N(CC(=O)N(C)C)c1ccccc1`, the Potency entry in [1], in assay [2], in [3], in assay [6], in assay [7] and in assay [8] was “inactive” in each case. The Potency entry in [9], in [10], in [12], in [13], in assay [18] and in assay [14] was “inactive” each time. In addition, the Potency entry in assay [19], in assay [15], in assay [16] and in assay [17] was “inactive” throughout. The outcome in assay [4] and in [5] was inactive.
